Growth data for nine molecules are collected here from PubChem BioAssay (NCI).

The structures appear in SMILES notation. Compounds without any hit were thinned out: in the full panel of roughly 83,000, 20% have a hit.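 Values shown are percent growth following 48 h exposure of cells in 96-well plates to a single concentration of compound; below 10 was considered active.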 A number with no mark means an inactive call. Calls of active or inactive are those of the source.

Test systems include NCI-H23 lung; NCI-H226 lung; NCI-H322M lung; NCI-H460 lung; NCI-H522 lung; A549/ATCC NSCLC; 786-0 renal; COLO 205 colon; DU-145 prostate; K-562 leukemia; MALME-3M melanoma; MDA-MB-231 breast; RXF 393 renal; SF-268 CNS; SF-295 CNS; SF-539 CNS; UACC-257 melanoma; M14 melanoma; HCT-15 colon.
Holding throughout (assay): NCI-60 one-dose screen, 48 h (100 = growth as untreated, 0 = no growth, -100 = all killed)
Holding throughout (details): 10 µM

Turning to `CCN1CCN(c2nc3ccccc3c3c(=O)c4ccccc4sc23)CC1`, the growth in the assay with NCI-H23 lung is 64.2%; in the assay on NCI-H226 lung it was 49.5%; with NCI-H322M lung, 68.4%; in the assay on NCI-H460 lung it was 20%; with NCI-H522 lung, 35.4%; in the assay on A549/ATCC NSCLC it was 31%. The growth was 47% in the assay on 786-0 renal; 10.7% in the assay with COLO 205 colon; 33% in the assay with DU-145 prostate; 12.8% with K-562 leukemia; 52.5% in the assay with MALME-3M melanoma; -2.38% (active) in the assay on MDA-MB-231 breast. In addition, the growth is 29.8% with RXF 393 renal; 45.6% in the assay on SF-268 CNS; 24.6% in the assay on SF-295 CNS; 48% with SF-539 CNS; 73.9% in the assay on UACC-257 melanoma; -18.5% (active) in the assay on M14 melanoma. In addition, the growth with HCT-15 colon is 31.8%.
For `O=C(C[P+](c1ccccc1)(c1ccccc1)c1ccccc1)C[P+](c1ccccc1)(c1ccccc1)c1ccccc1`, the growth with NCI-H23 lung is -14.5% (active); in the assay with NCI-H226 lung, -71.8% (active); in the assay with NCI-H322M lung, -59.3% (active); in the assay with NCI-H460 lung, -68.3% (active); in the assay with NCI-H522 lung, -83.8% (active); with A549/ATCC NSCLC, -27.9% (active). Besides, the growth with 786-0 renal was -97.9% (active); in the assay with DU-145 prostate, -94% (active); in the assay on K-562 leukemia it was -34.2% (active); in the assay with MALME-3M melanoma, -86.5% (active); in the assay with MDA-MB-231 breast, -71.3% (active); in the assay with RXF 393 renal, -70.2% (active). The growth was -86.3% (active) in the assay with SF-268 CNS; -72.4% (active) in the assay with SF-295 CNS; -98.2% (active) with SF-539 CNS; -82.3% (active) in the assay on UACC-257 melanoma; -75.4% (active) with M14 melanoma; -77.6% (active) with HCT-15 colon.
As to `Cc1cc(C)c(CCc2cc(C)c(C)cc2C)cc1C`, the growth with NCI-H23 lung is 98%; in the assay with NCI-H226 lung, 92.3%; in the assay on NCI-H322M lung, 112%; in the assay on NCI-H460 lung it was 110%; in the assay on NCI-H522 lung, 95.5%; in the assay with A549/ATCC NSCLC it was 99.9%. Moreover, the growth was 108% in the assay with 786-0 renal; 118% in the assay on COLO 205 colon; 107% in the assay with DU-145 prostate; 94.8% in the assay on K-562 leukemia; 104% in the assay on MDA-MB-231 breast; 117% in the assay on RXF 393 renal. In addition, the growth in the assay on SF-268 CNS was 103%; with SF-295 CNS it was 108%; with SF-539 CNS it was 105%; in the assay on UACC-257 melanoma, 101%; in the assay on M14 melanoma it was 111%; with HCT-15 colon, 117%.
In the case of `CCN1CCC2(CC1)OC(c1ccccc1)C(c1ccccc1)O2` (configuration not stated), the growth with NCI-H23 lung is 106%; in the assay with NCI-H226 lung, 96.6%; in the assay with NCI-H322M lung, 133%; with NCI-H460 lung, 118%; in the assay with NCI-H522 lung, 116%; in the assay with A549/ATCC NSCLC, 105%. The growth in the assay with 786-0 renal is 92.7%; in the assay on COLO 205 colon, 106%; with DU-145 prostate it was 115%; in the assay on K-562 leukemia, 88.2%; with MDA-MB-231 breast it was 122%; in the assay with RXF 393 renal, 109%. The growth in the assay with SF-268 CNS was 108%; in the assay with SF-295 CNS, 111%; in the assay with SF-539 CNS, 116%; in the assay with UACC-257 melanoma, 116%; in the assay with M14 melanoma, 112%; in the assay on HCT-15 colon, 106%.
As to `CN(C)c1ccc(N=C2C=CC(=O)c3ccccc32)cc1`, the growth in the assay with NCI-H23 lung is 35.1%; in the assay on NCI-H226 lung it was 91.7%; with NCI-H322M lung it was 14.9%; with NCI-H460 lung, 15.3%; in the assay on NCI-H522 lung it was 48.2%; with A549/ATCC NSCLC, 28%. Further, the growth in the assay with 786-0 renal is 90.3%; in the assay with DU-145 prostate, -58% (active); in the assay on K-562 leukemia, 69.8%; in the assay with MALME-3M melanoma, -11.2% (active); with MDA-MB-231 breast it was 59.5%; with RXF 393 renal, 81.2%. Also, the growth is 73.9% in the assay on SF-268 CNS; 60.5% with SF-295 CNS; 88.7% with SF-539 CNS; 65.3% in the assay on UACC-257 melanoma; -18.2% (active) with M14 melanoma; 53.5% in the assay on HCT-15 colon.
Regarding `O=C(CCCCC[P+](c1ccccc1)(c1ccccc1)c1ccccc1)NC(COC(=O)C(Cl)Cl)(COC(=O)C(Cl)Cl)COC(=O)C(Cl)Cl`, the growth is 108% in the assay on NCI-H23 lung; 102% in the assay with NCI-H226 lung; 99.5% in the assay with NCI-H322M lung; 106% in the assay with NCI-H460 lung; 126% with NCI-H522 lung; 96.5% in the assay on A549/ATCC NSCLC. The growth was 99.6% in the assay on 786-0 renal; 98.1% in the assay with COLO 205 colon; 114% with DU-145 prostate; 98.2% with K-562 leukemia; 111% in the assay on MDA-MB-231 breast; 101% in the assay with RXF 393 renal. Moreover, the growth in the assay with SF-268 CNS is 103%; in the assay with SF-295 CNS, 99%; in the assay on SF-539 CNS, 107%; in the assay on UACC-257 melanoma, 97.5%; in the assay on M14 melanoma, 102%; in the assay on HCT-15 colon it was 99%.
Regarding `CN1CCCNc2c(c(=O)c2=O)NCCCN(C)CCCNc2c(c(=O)c2=O)NCCCN(C)CCCNc2c(c(=O)c2=O)NCCCN(C)CCCNc2c(c(=O)c2=O)NCCCN(C)CCCNc2c(c(=O)c2=O)NCCCN(C)CCCNc2c(c(=O)c2=O)NCCCN(C)CCCNc2c(c(=O)c2=O)NCCC1`, the growth in the assay on NCI-H23 lung is 46.8%; in the assay on NCI-H226 lung, 74.6%; in the assay on NCI-H322M lung, 44.8%; in the assay with NCI-H460 lung it was 32.1%; with NCI-H522 lung, 56.1%; in the assay on A549/ATCC NSCLC it was 37.1%. Moreover, the growth was 54.3% in the assay on 786-0 renal; 13.9% in the assay with COLO 205 colon; -30.2% (active) in the assay on DU-145 prostate; 46.5% with MDA-MB-231 breast; -16.5% (active) with SF-268 CNS; 65.9% in the assay on SF-295 CNS. In addition, the growth in the assay on SF-539 CNS is 6.63% (active); with UACC-257 melanoma, 21.2%; in the assay on M14 melanoma, 61.1%; in the assay with HCT-15 colon, 62.4%.
Consider `O=C1/C(=C\c2cn(C(=O)c3ccc(Cl)cc3)c3ccccc23)c2ccccc2N1C(=O)c1ccc(Cl)cc1`, for which the growth in the assay on NCI-H23 lung is 83.2%; with NCI-H226 lung it was 89.4%; in the assay with NCI-H322M lung, 98.6%; in the assay with NCI-H460 lung it was 86%; with NCI-H522 lung, 6.02% (active); with A549/ATCC NSCLC it was 63.3%. The growth is 93.7% in the assay with 786-0 renal; 105% in the assay on COLO 205 colon; 85.1% with DU-145 prostate; 83.9% with K-562 leukemia; 126% with MALME-3M melanoma; 81.2% in the assay with MDA-MB-231 breast. Moreover, the growth with RXF 393 renal was 83.3%; with SF-268 CNS it was 77.6%; with SF-295 CNS, 102%; in the assay on SF-539 CNS, 67.3%; with M14 melanoma it was 79.2%; with HCT-15 colon, 65.8%.
In the case of `COc1cc(C(=O)N2CCN(c3ccccc3OC)CC2)c(N)cc1OCCCN1CCN(c2ccccc2OC)CC1`, the growth with NCI-H23 lung is 69.8%; in the assay on NCI-H226 lung it was 84.6%; with NCI-H322M lung, 100%; in the assay on NCI-H460 lung it was 108%; in the assay on NCI-H522 lung, 79.4%; with A549/ATCC NSCLC it was 92.7%. Also, the growth in the assay on 786-0 renal was 96%; with COLO 205 colon, 85.9%; with DU-145 prostate, 103%; with K-562 leukemia, 8.81% (active); in the assay on MALME-3M melanoma, 83.4%; with MDA-MB-231 breast, 80.3%. For the same molecule, the growth was 92.5% with RXF 393 renal; 110% in the assay on SF-268 CNS; 96.9% in the assay on SF-295 CNS; 89.9% with SF-539 CNS; 104% in the assay with UACC-257 melanoma; 85.2% with M14 melanoma. For the same molecule, the growth in the assay with HCT-15 colon was 98.7%.
